TIM10 inh: growth inhibitors of isogenic TIM10 control yeast, primary screen, counter-screen for tim10-1 yeast inhibitor project, luminescence, uHTS; AID 463195, 2010; S. cerevisiae TIM10 strain growth, BacTiter-Glo luminescence, 24 h; actives 1.4% (n = 330,000); inhibition, % at 10 µM;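 active = inhibition of 40% or more at the single tested concentration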;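 note: wild-type TIM10 isogenic control strain grown at permissive 25 °C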
NALP3 yeast inh: NALP3 inflammasome inhibitors in reconstituted yeast, primary screen, luminescence, uHTS; Yeast reconstituted NLRP3/ASC/caspase-1, beta-gal luminescence, 24 h; actives 0.39% (n = 330,000); inhibition, % at 10 µM;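 active = inhibition of 50% or more; inactive = inhibition below 50%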
NALP1 yeast inh: NALP1 inflammasome inhibitors in reconstituted yeast, colorimetric, S. cerevisiae, triplicate retest; actives 0.61% (n = 280,000); S. cerevisiae NALP1/ASC/caspase-1 growth, X-gal OD620, 72 h; inhibition, % at 10 µM; AID 2071, 2009; in the data active = inhibition mostly above about 24%, no sharp cut-off; inactive = mostly below about 32%
tim23-1 inh: growth inhibitors of tim23-1 mutant yeast, primary screen, luminescence, uHTS; S. cerevisiae tim23-1 growth, BacTiter-Glo luminescence, 24 h; inhibition, % at 20 µM; actives 1.3% (n = 330,000);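 active = growth inhibition of the mutant yeast at or above 50%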;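 note: temperature-sensitive mutant grown at 25 °C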
tim10-1 inh: growth inhibitors of tim10-1 mutant yeast, primary screen, luminescence, uHTS. S. cerevisiae tim10-1 ts strain growth, BacTiter-Glo, 24 h. inhibition, % at 20 µM. actives 2.2% (n = 330,000);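 active = inhibition of at least 40%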;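 note: mutant grown at 25 °C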
TIM10 conf: growth inhibitors of wild-type TIM10 yeast, confirmation, counter-screen for tim10-1 synthetic lethality project, single concentration, luminescence, S. cerevisiae; shares compounds with TIM10 inh; S. cerevisiae tim10 strain growth, BacTiter-Glo luminescence, 24 h; inhibition, % at 10 µM; actives 63% (n = 4,600);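 active = inhibition of yeast growth at or above a set limit in either of two replicates at 10 µM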; note: this counterscreen used the strain with wild-type TIM10
tim23-1 conf: tim23-1 mutant yeast growth inhibitors, confirmation, luminescence, single concentration. AID 463218, 2010. S. cerevisiae tim23-1 growth, BacTiter-Glo luminescence, 24 h. shares compounds with tim23-1 inh. inhibition, % at 20 µM. actives 83% (n = 4,400);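 active = inhibition above about 39% in either of two replicate wells at 20 µM, limit read from the data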;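 note: temperature-sensitive tim23-1 mutant grown at 25 °C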
Of the large screens only hits and unclear results are named; the others gave an inactive call (follow-up assays come after a bar, where shown). Hits are enriched below; roughly 4.1% of the tested compounds scored in any of these assays.

O=C1C2=C(Nc3ccccc3SC2c2ccco2)c2ccccc21 (stereo unspecified)	TIM10 inh 46, tim23-1 inh 55 | TIM10 conf 43 | tim23-1 conf 82
COc1ccc(Cc2nnc(Nc3c(C)cccc3C)o2)cc1OC	none (no result: NALP1 yeast inh)
O=C1CCCCCN1Sc1ccccc1	TIM10 inh 51, tim23-1 inh 58 | TIM10 conf 35 | tim23-1 conf inactive
CNC(=S)N/N=C/c1cn(Cc2ccc(F)cc2)c2ccccc12	TIM10 inh 40.2, tim23-1 inh 51.3 | TIM10 conf 49.2 | tim23-1 conf 38.5
O=C(COC(=O)c1ccc(S(=O)(=O)NCc2ccco2)cc1)Nc1ccc(Cl)cn1	none
CCOC(=O)N1CCN(C(=S)NC(=O)c2c(-c3c(Cl)cccc3Cl)noc2C)CC1	none | TIM10 conf inactive
CCCCC(=O)Nc1cccc(NC(=O)c2ccccc2Br)c1	none (no result: NALP1 yeast inh)
Cc1csc(NC(=O)c2cccs2)n1	none
O/C(=C\c1nc2ccccc2nc1/C=C(\O)c1ccccc1)c1ccccc1	TIM10 inh 44.6, tim23-1 inh 63.5 | TIM10 conf 53.5 | tim23-1 conf 67.5
O=C(CCCn1c(=S)[nH]c2ccccc2c1=O)NCCSCc1ccccc1	none
N/C(=N\OC(=O)Cc1ccccc1[N+](=O)[O-])c1cccc(Br)c1	TIM10 inh 51, tim23-1 inh 59 | TIM10 conf 59 | tim23-1 conf 67
C#CCOCCOCCOCCNc1nc(N2CCN(C(=O)Cn3cc(CCCCN)nn3)CC2)nc(N2CCN(C(=O)Cn3cc(CCCN=C(N)N)nn3)CC2)n1	none (no result: NALP1 yeast inh)
CCc1ccc(-c2nc3ccc(Br)cc3c(C(=O)O)c2C)s1	none
COc1ccc2[nH]c3c(c2c1)CCN1C(=O)C(CC(=O)NCC24CC5CC(CC(C5)C2)C4)C[C@H](C(=O)N(C(C)C)C(C)C)[C@@]31C (stereo partly specified)	none (no result: NALP3 yeast inh, NALP1 yeast inh)
CC(C(=O)Nc1ccc(C#N)cc1)N1CCN(C(=O)C2CC2)CC1 (stereo unspecified)	none (no result: NALP1 yeast inh)
Cc1ccc(C(=O)N2CCN(c3cccc(C)c3C)CC2)o1	none
CCN(CC)c1ccc(/C=N/NC(=O)c2ccco2)c(O)c1	TIM10 inh 53.6, tim23-1 inh 75.1 | TIM10 conf 61.3 | tim23-1 conf 77.1
COCCCn1c(=O)c2ccccc2n(Cc2cc(C(=O)OC)ccc2OC)c1=O	none
C[C@]12CC[C@H](O)CC1=CCC1C2CC[C@@]2(C)C1CC[C@@H]2NC(=O)[C@@H](N)Cc1ccccc1 (stereo partly specified)	TIM10 inh 54.6, tim23-1 inh 57.7 (no result: NALP1 yeast inh) | TIM10 conf 59.6 | tim23-1 conf 55.0
O=C1C(=O)c2ccc(-c3ccccc3)cc2-c2ccccc21	TIM10 inh 43.9, tim23-1 inh 59.2 | TIM10 conf 61.2 | tim23-1 conf 55.8
Cc1ccc(NS(=O)(=O)c2c(C(=O)N3CCCCCC3)c(C)n(C)c2C)cc1C	none
Cc1occc1C(=O)N/N=C/C=C\c1ccccc1[N+](=O)[O-]	none
Cc1ccc(-c2nn(-c3ccc(F)cc3)cc2C(=O)NCCCN2CCCC2=O)cc1	none (no result: NALP1 yeast inh)
CCCCN=Cc1sc2ccc(OCC)cc2c1O	TIM10 inh 43, tim23-1 inh 58 | TIM10 conf 27 | tim23-1 conf 54
CC1COc2c(N3CCN(C)CC3)c(F)cc3c(=O)c(C(=O)O)cn1c23 (stereo unspecified)	none (no result: NALP1 yeast inh)
Cn1c(SCc2ccc(Br)cc2)nnc1-c1cccs1	TIM10 inh 57, tim23-1 inh 57 | TIM10 conf 30 | tim23-1 conf 61
Cc1cccc(C(=O)Oc2ccc(/C=N/O)cc2)c1	TIM10 inh 41.7, tim23-1 inh 62.0 | TIM10 conf 32.4 | tim23-1 conf 50.2
CSc1ccc(/C=C(\C#N)C(=O)NC2CCCCC2C)cc1 (stereo unspecified)	TIM10 inh 56, tim23-1 inh 59 | TIM10 conf 65 | tim23-1 conf 39
COc1ccc(CCNc2oc(-c3ccc(C)cc3)nc2C#N)cc1OC	TIM10 inh 53, tim23-1 inh 55 | TIM10 conf 61 | tim23-1 conf 76
O=c1oc(-c2cccs2)nc2c1cnn2-c1ccccc1	TIM10 inh 46.9, tim23-1 inh 50.7 | TIM10 conf 34.4 | tim23-1 conf 46.6
CO/C(N)=C(\C#N)N=Cc1ccccc1Cl	TIM10 inh 47, tim23-1 inh 52 | TIM10 conf inactive | tim23-1 conf 64
COc1cccc(OCC(=O)NC2CCS(=O)(=O)C2)c1 (stereo unspecified)	none (no result: NALP1 yeast inh)
O=C(NCc1ccc(Cl)cc1)c1cccc2c1C(=O)N(CC1CCCO1)C2 (stereo unspecified)	none
CCOc1ccc2nc(SCC(=O)NNC(=O)c3ccco3)c(C)cc2c1	none
C=CCNC(=S)N/N=C/c1ccc(-c2cc(Cl)ccc2Cl)o1	none
COc1ccccc1NC(=O)N(Cc1ccccc1)C1=NCC(C)S1 (stereo unspecified)	none
O=C(CCn1nnc2ccccc21)N1CCC(O)(c2cccc(F)c2)CC1	none
COc1ccc(CN=C2NN=C(c3ccc(Cl)cc3)CS2)cc1	TIM10 inh 45.6, tim23-1 inh 65.3 | TIM10 conf 31.5 | tim23-1 conf 67.7
O=C(COc1ccc(Cl)cc1)NCc1nnc(SCC(=O)Nc2ccc(F)cc2F)o1	none
O=C(O)c1ccc(-c2nnc(-c3ccccc3)o2)cc1	none
O=C(Nc1nc2cc3c(cc2s1)OCO3)C1CC1	none (no result: NALP1 yeast inh)
CC(C)(C)c1nn(-c2ccccc2)c2[nH]c(=O)c(C=O)cc12	TIM10 inh 72, tim23-1 inh 80 | TIM10 conf 91 | tim23-1 conf inactive
O=C(Nc1cccc(Br)c1)c1ccn[nH]1	TIM10 inh 59.2, tim23-1 inh 57.1 | TIM10 conf 40.7 | tim23-1 conf 59.8
CCOC(=O)Nc1ccc2nc(N3CCCCCC3)sc2c1	TIM10 inh 40.1, tim23-1 inh 50.0 | TIM10 conf 39.9 | tim23-1 conf inactive
CN(CC(=O)Nc1ccc(F)c(F)c1F)C(=O)C1CCC1	none (no result: NALP1 yeast inh)
Cc1cccc(-c2nc(Nc3cccc(O)c3)c3ccccc3n2)c1	TIM10 inh 52.5, tim23-1 inh 77.9 | TIM10 conf 50.5 | tim23-1 conf inactive
CCN1C(=O)/C(=C\c2ccncc2)SC1=S	TIM10 inh 51.5, tim23-1 inh 68.0 (no result: NALP1 yeast inh) | TIM10 conf 39.2 | tim23-1 conf inactive
Cc1ccccc1CN1CCN(CC(=O)NCc2ccccc2)CC1	none
